Each structure is given as a SMILES string. Compounds without any hit were thinned out: in the full panel of roughly 83,000, 20% have a hit.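 Cells were grown in 96-well plates and exposed to the test compound at a single concentration for 48 hours; results are reported as percent growth, with values below 10 considered active.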 Unmarked numbers belong to inactive results. Calls of active or inactive are those of the source.

Among the test systems are SK-MEL-2 melanoma; EKVX NSCLC; SN12C renal; UO-31 renal; TK-10 renal; ACHN renal; CAKI-1 renal; A498 renal; CCRF-CEM leukemia; MOLT-4 leukemia; OVCAR-8 ovarian; OVCAR-5 ovarian; OVCAR-4 ovarian; SK-OV-3 ovarian; IGROV1 ovarian; OVCAR-3 ovarian; HS 578T breast; NCI/ADR-RES ovarian; RPMI-8226 leukemia.
What all share (experiment): NCI-60 one-dose screen, 48 h (100 = growth as untreated, 0 = no growth, -100 = all killed)
What all share (settings): 10 µM unless noted

As for `NC(N)=Nc1nc2ccccc2n2c1nc1ccccc12`, the growth with SK-MEL-2 melanoma is 70.3%; in the test with EKVX NSCLC, 36.3%; with SN12C renal, 28.3%; with UO-31 renal, 34.3%; in the test on TK-10 renal, 46.2%; in the test on ACHN renal, 11.7%. For the same molecule, the growth is 23.2% in the test with CAKI-1 renal; 52.5% in the test on A498 renal; 25.7% in the test with CCRF-CEM leukemia; 7.99% (active) in the test on MOLT-4 leukemia; 25.5% in the test with OVCAR-8 ovarian; 54.3% with OVCAR-5 ovarian. Further, the growth is 36% in the test with OVCAR-4 ovarian; 32.9% in the test with SK-OV-3 ovarian; 20.3% in the test with IGROV1 ovarian; 43.3% in the test with OVCAR-3 ovarian; 43.8% with HS 578T breast; 63.1% with NCI/ADR-RES ovarian.
`COc1cc(/C=C/C(=O)c2c(C)nc3ccccc3c2/C=C/c2ccc(C)cc2)cc(OC)c1OC`: the growth with SK-MEL-2 melanoma was 39.7%; in the test with EKVX NSCLC it was 34.7%; with SN12C renal, 15.2%; in the test on UO-31 renal, 33.5%; in the test on TK-10 renal, 54.3%; with ACHN renal, 13.7%. The growth in the test with CAKI-1 renal is 28.6%; in the test on A498 renal it was 32.6%; in the test on CCRF-CEM leukemia, 5.31% (active); with MOLT-4 leukemia it was 4.36% (active); in the test with RPMI-8226 leukemia, -13.4% (active); in the test on OVCAR-8 ovarian, 17%. For the same molecule, the growth is 39.5% with OVCAR-4 ovarian; 58.6% in the test on SK-OV-3 ovarian; 21% in the test with IGROV1 ovarian; 15.6% in the test on OVCAR-3 ovarian; 46.7% in the test on HS 578T breast; 9.69% (active) with NCI/ADR-RES ovarian.
For the molecule `O=c1c2cc(F)ccc2sc2c(NCCCN3CCCC3)nc3ccccc3c12`, the growth was 85.4% in the test with SK-MEL-2 melanoma; 53.5% in the test with EKVX NSCLC; 42.3% in the test on SN12C renal; 15.1% with UO-31 renal; 57.9% in the test with TK-10 renal; 41.8% with ACHN renal. Besides, the growth in the test with CAKI-1 renal is 30.4%; in the test on A498 renal, 46.6%; in the test with CCRF-CEM leukemia, 29%; with MOLT-4 leukemia, -14.5% (active); in the test on OVCAR-8 ovarian, 55.6%; in the test with OVCAR-5 ovarian, 70.3%. For the same molecule, the growth in the test on OVCAR-4 ovarian was 48.7%; in the test with SK-OV-3 ovarian it was 88.9%; in the test on IGROV1 ovarian it was 15.1%; with OVCAR-3 ovarian it was 29.3%; in the test on HS 578T breast, 43.8%; in the test with NCI/ADR-RES ovarian it was 67.5%.
As for `Cc1ccc(/C=C2\C(=O)N(C)c3ccc(S(=O)(=O)Nc4ccc(C(C)(C)C)cc4)cc32)s1`, the growth in the test on SK-MEL-2 melanoma is 90.3%; in the test on EKVX NSCLC, 54.3%; in the test with SN12C renal, 36.7%; in the test with UO-31 renal, 56.9%; in the test on TK-10 renal, 70.2%; in the test with ACHN renal it was 59.8%. In addition, the growth in the test with CAKI-1 renal is 55.2%; with A498 renal, 75.9%; in the test on CCRF-CEM leukemia it was 65.6%; in the test on MOLT-4 leukemia, 78.2%; with OVCAR-8 ovarian it was 29.5%; with OVCAR-5 ovarian, 69.4%. The growth was -1.02% (active) in the test on OVCAR-4 ovarian; 76.4% in the test on SK-OV-3 ovarian; 63.9% in the test with IGROV1 ovarian; -5.78% (active) with HS 578T breast; 62.1% with NCI/ADR-RES ovarian.
With `Cc1ccc(NS(=O)(=O)c2ccc3c(c2)C2OCCC2C(c2ccc(C(=O)C(C)C)cc2)N3)cc1C` (stereo unspecified), the growth was 72.9% in the test on SK-MEL-2 melanoma; 24.7% in the test with EKVX NSCLC; 52.3% in the test on SN12C renal; 25.7% in the test on UO-31 renal; 63.5% in the test with TK-10 renal; 32.3% with ACHN renal. The growth in the test on CAKI-1 renal was 45.5%; with A498 renal, 40.1%; in the test on CCRF-CEM leukemia, 60.3%; in the test with MOLT-4 leukemia it was 31.1%; with OVCAR-8 ovarian it was 58.1%; in the test on OVCAR-4 ovarian, 34.6%. Moreover, the growth is 59.3% in the test on SK-OV-3 ovarian, 56.9% in the test with IGROV1 ovarian, 81.7% in the test on HS 578T breast and 41.9% with NCI/ADR-RES ovarian.
On to `Cc1ccc(NS(=O)(=O)c2ccc3c(c2)C(=O)CC(c2ccc(C(=O)C(C)C)cc2)N3)cc1C` (stereo unspecified), for which the growth in the test with SK-MEL-2 melanoma was 64.2%; in the test with EKVX NSCLC, 22.7%; with SN12C renal it was 76.4%; in the test on UO-31 renal it was 51.7%; in the test on TK-10 renal it was 77.9%; with ACHN renal, 55.1%. The growth with CAKI-1 renal was 55.9%; with A498 renal it was 45.2%; with CCRF-CEM leukemia, 50.3%; with MOLT-4 leukemia it was 54.5%; with OVCAR-8 ovarian it was 73.4%; in the test with OVCAR-5 ovarian it was 80.1%. Also, the growth with SK-OV-3 ovarian is 74.4%; in the test on IGROV1 ovarian, 66.8%; in the test with OVCAR-3 ovarian, 74.4%; with HS 578T breast, 73.2%; in the test on NCI/ADR-RES ovarian, 56.3%.
As to `COc1ccc2c(c1)[nH]c(=O)c1c3cccnc3cn21`, the growth was 68.9% with SK-MEL-2 melanoma; 63.2% in the test with EKVX NSCLC; 13.4% in the test with SN12C renal; 41% in the test with UO-31 renal; 61.8% in the test with TK-10 renal; 30.5% with ACHN renal. For the same molecule, the growth in the test with CAKI-1 renal was -14.4% (active); in the test on A498 renal, -3.48% (active); in the test with CCRF-CEM leukemia, 23.1%; with MOLT-4 leukemia, 25.1%; in the test on RPMI-8226 leukemia, 32%; in the test with OVCAR-8 ovarian it was 8.08% (active). The growth with SK-OV-3 ovarian is 11.9%; in the test on IGROV1 ovarian it was 20.2%; in the test on OVCAR-3 ovarian, 23.8%; with NCI/ADR-RES ovarian, 0.176% (active).
Take `CC(C)Sc1nc(NNC(N)=S)c(C#N)c(-c2ccc(F)cc2)n1`: the growth with SK-MEL-2 melanoma was 103%; with EKVX NSCLC, 96.7%; in the test with SN12C renal, 96.1%; in the test with UO-31 renal, 79.7%; in the test on TK-10 renal, 96.3%; in the test on ACHN renal, 94.3%. In addition, the growth was 88.8% in the test on CAKI-1 renal; 61.7% with A498 renal; 93.2% with CCRF-CEM leukemia; 95.7% in the test with MOLT-4 leukemia; 97.4% with OVCAR-8 ovarian; 88.3% in the test on OVCAR-5 ovarian. The growth in the test on OVCAR-4 ovarian is 102%; with SK-OV-3 ovarian, 83.9%; in the test on IGROV1 ovarian it was 97.1%; in the test with OVCAR-3 ovarian, 113%; with HS 578T breast it was 101%; in the test with NCI/ADR-RES ovarian, 99%.
For the molecule `COc1c(CCC[P+](c2ccccc2)(c2ccccc2)c2ccccc2)cc2c(c1OC)OCO2`, the growth is -24.2% (active) in the test on SK-MEL-2 melanoma; 15.6% in the test on EKVX NSCLC; 2.66% (active) with SN12C renal; 86.6% with UO-31 renal; 2.13% (active) in the test with TK-10 renal; 55.6% in the test with ACHN renal. Further, the growth in the test on CAKI-1 renal is 31.9%; with A498 renal it was -9.74% (active); in the test with CCRF-CEM leukemia it was 29.7%; with MOLT-4 leukemia it was 33.3%; in the test with RPMI-8226 leukemia, 8.37% (active); in the test on OVCAR-8 ovarian it was 8.63% (active). Besides, the growth with OVCAR-4 ovarian is 6.3% (active); in the test on SK-OV-3 ovarian, 14.1%; in the test on IGROV1 ovarian, 21.2%; in the test with OVCAR-3 ovarian, 7.21% (active); in the test with HS 578T breast, 11.7%; in the test on NCI/ADR-RES ovarian it was 103%.

The values above are taken from PubChem BioAssay (NCI).
